The values below come from PubChem BioAssay (EPA / NIEHS).

Several values for one entry are separate records, joined by “and”; a condition that tells them apart may be missing. Identical values can stand only once. Inconclusive results are not listed. A structure can be active in one record and inactive in another. Activity calls are given as the source filed them. Rule for the calls: active = hit-call score of the fitted dose curve at least 0.9, where 1 is the maximum; inconclusive = response in the unintended direction; inactive = score below 0.9.

Test [1] in a line: TOX21_p53_BLA_p5_viability: Viability Assessment in the Tox21 HCT-116 p53 Agonism Beta-lactamase Assay, Phase 5 (AID 2283600). The method in brief: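 ATP luminescence (CellTiter-Glo, 30 min, RT) served as the viability read-out, with loss of signal indicating cytotoxicity. Compounds in DMSO were pinned at a 217-fold dilution onto 4000 cells/well and incubated 16 h, 37C.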
For test [2], the target named is Cellular tumor antigen p53 (Homo sapiens) (UniProt P04637). The test is described as follows: TOX21_p53_BLA_p4_ratio: Tox21 HCT-116 p53 Agonism Beta-lactamase Assay, Ratio, Phase 4 (AID 2283601). Summed up:
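HCT116 cells carrying an inducible beta-lactamase reporter were plated at 4000 cells/well, rested 5 h, then exposed to compounds in DMSO (217-fold dilution) for 16 h at 37C. CCF4-AM substrate was loaded 2 h at room temperature; 460/530 nm emission ratio scored gain-of-signal versus DMSO.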

A short description of test [3]: Tanguay_ZF_120hpf_YSE_legacy: (Legacy) Oregon State University Tanguay Lab 120 Hour Post-fertilization zebrafish Assay for Yolk Sac Edema (AID 2283634).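 For AC50: actives raise the incidence of yolk sac edema above the DMSO baseline.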 The method in brief:
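Binary brightfield scoring of yolk sac edema at 120 hpf; DMSO baseline, gain-of-signal fitting. Dechorionated 5D larvae, one per well, static exposure 6–120 hpf, 28C, 0.64% DMSO. Dead embryos not scored.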

Test [4] is described as follows: Tanguay_ZF_120hpf_AXIS_legacy: (Legacy) Oregon State University Tanguay Lab 120 Hour Post-fertilization zebrafish Assay for Body Axis Malformation (AID 2283635).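 For AC50: potency for an increased fraction of larvae scored with body axis malformation.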 The method in brief: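 Embryos: 5D wild-type, pronase-dechorionated 4 hpf; static exposure 6–120 hpf, 28C, sealed, dark, 1 embryo/well, 0.64% DMSO. 120 hpf axis malformation scored present/absent; dead embryos excluded. Analysed as gain of signal vs DMSO.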

Test [5] is described as follows: Tanguay_ZF_120hpf_EYE_legacy: (Legacy) Oregon State University Tanguay Lab 120 Hour Post-fertilization zebrafish Assay for Eye Malformation (AID 2283636).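 Note: binary presence or absence of eye malformation scored by brightfield in 120 hpf larvae.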 The method in brief:
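Static waterborne exposure of dechorionated zebrafish embryos (strain Tropical 5D), 6 to 120 hpf, sealed plates at 28C, 0.64% DMSO vehicle. Eye malformation is scored as a binary endpoint, with gain of signal analysed relative to DMSO.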

A short description of test [6]: Tanguay_ZF_120hpf_SNOU_legacy: (Legacy) Oregon State University Tanguay Lab 120 Hour Post-fertilization zebrafish Assay for Snout Malformation (AID 2283637). The method in brief:
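Dechorionated zebrafish, individually housed from 6 hpf in covered, sealed wells at 28C with 0.64% DMSO vehicle, were examined at 120 hpf for snout malformation. Responses were binary and analysed positive-direction relative to DMSO.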

Test [7] in a line: Tanguay_ZF_120hpf_JAW_legacy: (Legacy) Oregon State University Tanguay Lab 120 Hour Post-fertilization zebrafish Assay for Jaw Malformation (AID 2283638).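 For AC50: active means more embryos with jaw malformation than DMSO controls.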 Summed up: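 Binary jaw-malformation calls at 120 hpf by brightfield imaging; DMSO (0.64% v/v) = baseline. Embryos: 5D wild-type, pronase-dechorionated, one per well from 6 hpf, static exposure, 28C, sealed, dark.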
Test [8] can be described thus: Tanguay_ZF_120hpf_OTIC_legacy: (Legacy) Oregon State University Tanguay Lab 120 Hour Post-fertilization zebrafish Assay for Otic Vesicle Malformation (AID 2283639). The method in brief: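 Wild-type zebrafish larvae, whole-embryo exposure from early stage to 120 hpf at 28C. Binary brightfield scoring of otic vesicle morphology, fitted in the positive direction against the DMSO baseline.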

Test [9] can be described thus: Tanguay_ZF_120hpf_PE_legacy: (Legacy) Oregon State University Tanguay Lab 120 Hour Post-fertilization zebrafish Assay for Pericardial Edema (AID 2283640).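 For AC50: potency for increased incidence of pericardial edema versus DMSO baseline.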 Summed up:
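Static waterborne exposure, 5D wild-type embryos, 28C, to 120 hpf; final DMSO 0.64% (vol/vol). Binary PE call at 120 hpf by brightfield; fitted upward vs DMSO baseline. 5uM trimethyltin chloride as positive control.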

Test [10] in a line: Tanguay_ZF_120hpf_BRAI_legacy: (Legacy) Oregon State University Tanguay Lab 120 Hour Post-fertilization zebrafish Assay for Brain Malformation (AID 2283641). Summed up: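 Read-out: binary brain morphology call at 120 hpf (brightfield), fitted in gain-of-signal direction vs DMSO. Wild-type Tropical 5D embryos, static exposure, 28C, 0.64% DMSO final; 5uM trimethyltin chloride as positive control.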

Usually AC50 stands for the midpoint of the concentration-response curve, whichever way the signal moves.

Chain of Cellular tumor antigen p53 (Homo sapiens) (P04637 whole entry, looked up): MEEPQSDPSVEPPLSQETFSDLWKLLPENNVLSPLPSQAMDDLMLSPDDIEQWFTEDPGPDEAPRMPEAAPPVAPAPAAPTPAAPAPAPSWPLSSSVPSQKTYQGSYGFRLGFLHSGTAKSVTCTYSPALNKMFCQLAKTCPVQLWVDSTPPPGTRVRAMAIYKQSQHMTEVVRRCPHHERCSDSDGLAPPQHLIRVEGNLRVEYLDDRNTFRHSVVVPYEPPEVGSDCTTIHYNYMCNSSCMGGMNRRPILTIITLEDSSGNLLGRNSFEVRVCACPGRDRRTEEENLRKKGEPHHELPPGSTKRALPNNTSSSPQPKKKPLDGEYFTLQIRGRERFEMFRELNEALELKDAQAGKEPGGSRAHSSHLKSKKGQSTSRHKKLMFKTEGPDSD

`CCCCCCCCC1CCC(=O)O1` (configuration not stated): the call in test [1] and in test [2] was inactive.
`COC(=O)CC(C(C)=O)C(=O)OC` (configuration not stated): the outcome in test [1] and in test [2] was inactive.
Turning to `c1cnc2c(c1)ccc1cccnc12`, the compound was classed as inactive in [1] and in test [2].
Regarding `CCCCCCCCCCCC[N+](C)(C)CCCCCCCCCCCC`, the AC50 in test [1] is 37 µM (active); in test [2], 32.3 µM (active).
Consider `O=C(NO)c1ccccc1`, for which the outcome in [1] and in test [2] was inactive.
With `CCC1CO1` (configuration not stated), the result in test [1] and in test [2] was inactive.
Regarding `CCN(CC)CC`, the compound was classed as inactive in test [1] and in [2].
As to `NCc1cccc(CN)c1`, the compound was called inactive in test [1] and in test [2].
For `C[C@]12CC[C@@H]3c4ccc(O)cc4CC[C@H]3[C@@H]1C[C@@H](O)[C@@H]2O`, the compound was called inactive in test [1] and in [2].
In the case of `CC1=NN(c2ccccc2)C(=O)C1`, the compound was classed as inactive in [1] and in test [2].
For the compound `CNNCc1ccc(C(=O)NC(C)C)cc1`, the result in test [1] and in test [2] was inactive.
With `CCCCCCc1ccc(N)cc1`, the call in test [1] and in test [2] was inactive.
For `O=C(Nc1ccc(Cl)c(Cl)c1)c1cc(Cl)cc(Cl)c1O`, the call in test [1] was inactive. In addition, in [2], the AC50 is 2.77 µM (active).
Turning to `C[C@]12CC[C@@H]3c4ccc(O)cc4CC[C@H]3[C@@H]1CC[C@@H]2OC(=O)CCC1CCCC1`, the result in test [1] and in [2] was inactive.
For `N=C(N)c1ccc(OCCCCCOc2ccc(C(=N)N)cc2)cc1`, the call in test [3], in test [4], in test [5], in [6], in [7] and in test [8] was inactive. In addition, the outcome in test [9] and in test [10] was inactive.
On to `CCCCC(CC)C(=O)O` (configuration not stated), for which the compound was called inactive in [3], in [4], in test [6], in test [7], in test [8] and in test [9]. For the same compound, the call in test [10] was inactive.
Regarding `NC(=NCCCCCCN=C(N)/N=C(\N)Nc1ccc(Cl)cc1)/N=C(\N)Nc1ccc(Cl)cc1`, the AC50 in test [2] is 71.4 µM (active) [middle of 5 runs].
In the case of `CN(C)c1ccc(C(=C2C=CC(=[N+](C)C)C=C2)c2ccccc2)cc1`, the outcome in test [1] was inactive. In test [2], the AC50 is 15.8 µM (active) and the outcome was inactive.
As to `CCC(=O)O`, the outcome in test [2] was inactive.
In the case of `CC(=O)Nc1ccc(O)cc1`, the result in [3], in test [4], in test [5], in test [6], in test [7] and in test [8] was inactive. For the same compound, the call in test [9] and in test [10] was inactive.
With `Cc1[nH]nc2c1N=C(c1ccccc1Cl)c1cc([N+](=O)[O-])ccc1N2`, the outcome in test [3], in [4], in [6], in test [7], in test [8] and in test [9] was inactive. For the same compound, the outcome in [10] was inactive.
Regarding `CCCCCCCCCCCCOS(=O)(=O)O`, the call in test [3], in test [4], in [5], in [6], in test [7] and in test [8] was inactive. In addition, the compound was called inactive in test [9] and in [10].
For `CCCCc1oc2ccccc2c1C(=O)c1cc(I)c(OCCN(CC)CC)c(I)c1`, the outcome in test [1], in test [2], in [3], in [4], in [5] and in test [6] was inactive. Moreover, the compound was classed as inactive in test [7] and in [9]. Also, the AC50 in [2] was 64.9 µM (active).
For `CS(=O)(=O)c1ccc([C@@H](CC2CCCC2)C(=O)Nc2cnccn2)cc1Cl`, the outcome in test [3], in [4], in [5], in test [6], in [7] and in [8] was inactive. The call in test [9] was inactive.
In the case of `Clc1ccc(Nc2nnc(Cc3ccncc3)c3ccccc23)cc1`, the outcome in test [2] was inactive.
On the same count and under the same terms, for `O=C(O)C(=O)O` the value was “inactive”.
Take `OCC(CO)(CBr)CBr`: the compound was classed as inactive in test [3], in test [4], in test [5], in [6], in test [7] and in test [8]. In addition, the call in test [9] and in test [10] was inactive.
As to `CC(C)(C)c1ccc(CCC=O)cc1`, the outcome in test [2] was inactive.
On to `CCCCC=O`, for which the AC50 in test [3] was 45.3 µM (active); in test [5], 38.4 µM (active); in test [6], 44.9 µM (active); in test [7], 38.8 µM (active); in test [9], 42.9 µM (active); in [10], 54.8 µM (active). The compound was called inactive in [4].
Consider `O=C(CCCN1CCC(O)(c2ccc(Cl)cc2)CC1)c1ccc(F)cc1`, for which the compound was classed as inactive in test [1], in [2] and in test [8]. Further, the AC50 in test [3] was 13.1 µM (active); in test [4], 5.66 µM (active); in [5], 4.96 µM (active); in test [6] it was 2.46 µM (active); in test [7], 5.66 µM (active); in test [9], 3.98 µM (active). Besides, the AC50 in test [10] is 4.16 µM (active).
In the case of `O=C(c1ccccc1)c1ccccc1`, the compound was called inactive in test [1], in [2], in test [3], in [4], in [5] and in test [6]. Besides, the result in test [7], in test [8] and in test [9] was inactive.
Regarding `CCC(C)c1ccccc1O` (configuration not stated), the compound was classed as inactive in [3], in test [4], in test [5], in test [6], in test [7] and in test [8]. Also, the call in test [9] and in [10] was inactive.
For `O=C1NS(=O)(=O)c2ccccc21`, the compound was called inactive in test [3], in test [4], in test [5], in test [6], in [7] and in [8]. Besides, the compound was classed as inactive in test [9].
On to `CN(Cc1cnc2nc(N)nc(N)c2n1)c1ccc(C(=O)N[C@@H](CCC(=O)O)C(=O)O)cc1`, for which the call in test [3], in test [4], in test [5], in [6], in test [7] and in [9] was inactive. Moreover, the result in test [10] was inactive.
Turning to `O=C1OC2(c3ccccc31)c1cc(I)c(O)c(I)c1Oc1c2cc(I)c(O)c1I`, the call in [1] and in test [2] was inactive. Moreover, the AC50 in [2] was 73.9 µM (active).
In the case of `CN(C)CCOC(c1ccccc1)c1ccccc1`, the compound was classed as inactive in [1], in test [5], in test [6] and in test [8]. For the same compound, the AC50 in [3] is 15.4 µM (active); in test [4], 22.3 µM (active); in test [7], 14.6 µM (active); in test [9], 26.7 µM (active).
In the case of `CCCCCCCCCCCCCCC`, the call in test [3], in test [4], in [5], in test [6], in test [7] and in test [8] was inactive. Moreover, the result in test [9] and in test [10] was inactive.
With `Cc1cc(=O)oc2cc(O)ccc12`, the call in test [1] was inactive. In [2], the AC50 was 53.2 µM (active) and 54.1 µM (active); the result was inactive.
For the compound `C=CC(C)(CCC=C(C)C)OC(C)=O` (configuration not stated), the outcome in [2] was inactive.
The same measure, in the same setting: in the case of `Cc1ccc(C(=O)c2ccccc2)cc1` it was “inactive”; in that of `CCC(C)c1nccnc1OC` (configuration not stated), “inactive”.
Same read-out and setting: for `CC(C)(C)C1CCCCC1O` (configuration not stated) the value was “inactive”.
